# Screening data as filed in PubChem.
# Most compounds without a hit are left out; they make up all but 11% or so of the library.
# ALDH1A1 inh: blocks purified human ALDH1A1 activity | 220,000 tested, 7.3% active | AID 1030 | Potency, µM (series often up to 75.3 µM), for inactives: top-dose activity, negative = inhibition, hits mostly inhibitors | Purified ALDH1A1, NADH fluorescence, propionaldehyde substrate;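 also: potency is read from the fitted curve at half-maximal effect; plate controls were no enzyme wells and a reference inhibitor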
# HPGD inh: blocks human HPGD enzyme activity; purified HPGD, NADH fluorescence kinetic, PGE2 substrate; Potency, µM, inactives show at the top dose activity change, negative = inhibition, actives largely listed as inhibitors; 150,000 tested, 4.3% active; AID 894; also: potency is read from the fitted curve at half-maximal effect
# Target sequence (P15428 whole entry, looked up): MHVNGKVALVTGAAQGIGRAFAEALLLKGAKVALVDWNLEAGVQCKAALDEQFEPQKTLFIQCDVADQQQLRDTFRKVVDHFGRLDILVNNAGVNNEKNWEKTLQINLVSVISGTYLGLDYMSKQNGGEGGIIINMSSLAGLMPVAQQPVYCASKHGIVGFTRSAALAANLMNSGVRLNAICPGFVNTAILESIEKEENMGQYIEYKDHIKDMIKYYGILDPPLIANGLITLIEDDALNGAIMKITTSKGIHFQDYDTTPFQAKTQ
#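 20 nM HPGD preincubated 15 min at room temperature with compound in 50 mM Tris-HCl pH 8, 0.01% Tween 20. Started with 1 mM NAD+ and 30 uM prostaglandin E2; NADH fluorescence (360/450 nm) read 5 times over 30-s intervals, last minus first.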
# PNC assembly inh: blocks assembly of the perinucleolar compartment; activity change (PNC), negative = inhibition, % at 10 µM; PC3M PTB-GFP, PNC prevalence imaging, 16 h; stronger effect = lower value; 140,000 tested, 3.1% active;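 active = readout at or below -70, meaning at least 70% loss of cells showing the perinucleolar compartment, a nuclear body marking cancer cells; inconclusive = readout between -30 and a set limit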;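 also: plate controls were DMSO wells for no effect and camptothecin positive control wells for full effect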
#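 PC3M cells stably expressing PTB-GFP, 750–1000 cells/well, treated 16 h at 37 °C with compound (23 nl of library stock), in duplicate. After paraformaldehyde fixation and Hoechst stain, imaged at 20x; PNC prevalence scored by image analysis.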
# IMPase cell inh: cell-permeable inhibitors of inositol monophosphatase (IMPase). 120,000 tested, under 10 active. inhibition (IP1 accumulation), % at 46.1 µM. CHO-M1 cells, IP1 accumulation, HTRF TR-FRET ratio; active = well fitted curve in the direction sought with a large enough effect in the signal ratio, not every such curve was filed as active; inconclusive = small, poorly fitted or top-dose-only effect, or a change in a side signal; inactive = no such curve, though single readings can be large or run the other way; the % refers to the signal ratio;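 also: cells stimulated with carbachol in lithium chloride buffer; plate controls were DMSO basal wells for no effect and reference inhibitor wells for full effect; higher means more IMPase inhibition seen as more IP1 and lower FRET ratio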
# Target sequence (P97697 whole entry, looked up): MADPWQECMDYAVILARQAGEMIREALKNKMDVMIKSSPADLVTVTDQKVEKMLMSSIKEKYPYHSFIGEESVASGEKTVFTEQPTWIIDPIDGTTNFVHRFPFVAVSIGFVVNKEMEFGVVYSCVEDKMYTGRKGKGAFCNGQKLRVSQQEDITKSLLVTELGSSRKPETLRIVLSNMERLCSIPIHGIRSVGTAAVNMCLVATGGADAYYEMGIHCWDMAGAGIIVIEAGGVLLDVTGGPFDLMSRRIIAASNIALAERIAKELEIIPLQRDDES
#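 Measured: the HTRF emission ratio (665/620 nm) plus the 620 nm donor channel, each fitted to the Hill equation to give AC50. Cells were CHO-M1 given compounds up to 46 uM and a 30 min carbachol stimulation at 37C.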
# 12-hLO inh: inhibitors of human 12-lipoxygenase (ALOX12); P18054; 150,000 tested, 0.12% active; purified 12-hLO, xylenol orange hydroperoxide absorbance; Potency, µM (highest dose often 57.1 µM), for inactives: at the top dose activity change, negative = inhibition, most hits filed as inhibitors; active = well fitted curve in the direction sought with a large enough effect; inconclusive = small, poorly fitted or top-dose-only effect, or another doubt; inactive = no such curve, though single readings can be large; an effect the other way counts as inactive or inconclusive; also: potency is read from the fitted curve at half-maximal effect; nearly all actives have a fitted effect of over 55% in size
#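 150 nM 12hLO, 25 mM Hepes pH 7.0 + 0.01% Triton X-100; cpd preinc 15 min RT; 40 uM arachidonic acid, 30 min RT; Fe-XO 30 min; A573/A405 ratio as read-out.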
# IMPase Li inh: cell-permeable IMPase inhibitors with lithium potentiation; Potency, µM (top dose mostly 59.4 µM), inactives show at the top dose activity, negative = IMPase inhibition, hits mostly inhibitors; 210,000 tested, 0.35% active; CHO-M1 cells, IP1 TR-FRET (IP-One), carbachol + lithium; active = well fitted curve in the direction sought with a large enough effect; inconclusive = small, poorly fitted or top-dose-only effect, or another doubt; inactive = no such curve, though single readings can be large; an effect the other way counts as inactive or inconclusive;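 also: IP1 builds up when IMPase is blocked and the TR-FRET signal falls; potency is read from the fitted curve at half-maximal effect; plate controls were basal vehicle for no effect and high inhibitor control for full effect; nearly all actives have a fitted effect of over 50% in size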
#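 Readout is a homogeneous TR-FRET IP1 immunoassay (Ex 320, Em 665 and 620), where raised cytosolic IP1 lowers signal. Cells were CHO-M1 treated 30 min at 37C with test compounds plus a little lithium; AC50 values came from Hill-equation fitting.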
# An asterisk follows results filed as active; ? = inconclusive; . = no result given; [ ] = another dose, or the depositor's remark. Unless noted, calls follow the shape of the dose curve; as a rule, active = well fitted inhibition curve with a large enough effect (not every such curve was filed as active); inconclusive = small, poorly fitted or top-dose-only effect, or another doubt; inactive = no such curve, though single readings can be large or run the other way. Unless noted, % is scaled to controls: 0 for no effect and ±100 for the full control effect.
SMILES,ALDH1A1 inh,HPGD inh,PNC assembly inh,IMPase cell inh,12-hLO inh,IMPase Li inh
COc1ccc(-n2c(=S)[nH]c3ccccc32)cc1,32µM*,22µM*,0,7,-21%,-7%[38.3 µM]
O=C(Nc1sc2c(c1C(=O)N1CCOCC1)CCCCC2)c1cccnc1,22µM*,.,.,.,.,0%
Cc1ccc(NC(=O)Cn2cc(C(=O)C3CCCCC3)c3ccccc32)c(C)c1,.,.,.,-8,.,.
CCC(=O)OC1CCC2C3CCc4cc(O)ccc4C3CC[C@]12C (stereo partly drawn),7%,-26%,.,.,-13%,25%
O=C(O)[C@H]1C[C@H](C(=O)O)N1,.,.,.,-5,4%,.
CCOC(=O)CSc1nc2ccc(N)cc2s1,20µM*,?,49,-5,0%,12%[38.3 µM]
Cc1ccc(NC(=O)CCC(=O)c2ccc(F)cc2)cc1Cl,8%,1%,76,0,-5%,5%[38.3 µM]
CC(C)NC(=O)/C(=C/c1ccco1)c1ccccc1,-6%,-9%,21,2,-3%,-4%[38.3 µM]
CC(Oc1ccc(Cl)cc1Cl)C(=O)NN=C1CCN(C)CC1 (stereo not drawn),2.5µM*,-3%,-22,.,-4%,-3%
COCCNC(=O)CSc1nc(-c2ccc(F)cc2)[nH]c1-c1ccc(Cl)cc1,.,.,.,-2,.,.
CCCCn1nnnc1SCC(=O)Nc1sc2c(c1C#N)CCCC2,28µM*,-14%,-2,-8,-20%,8%[38.3 µM]
COC(=O)[C@@H]1CC[C@H](C)[C@@H](c2ccc(C)cc2)N1C(=O)c1ccc(/C=N\O[C@@H](C)c2cn([C@H]3COC[C@H]3O)nn2)cc1,0%[13.5 µM],.,.,.,.,.
Cc1ccc(N/N=C(\C#N)C(N)=S)c(C)c1,?,14µM*,-6,.,-16%,4%
Cc1ccc(NS(=O)(=O)c2cc(-c3n[nH]c(=O)c4ccccc34)ccc2C)cc1,?,20µM*,7,.,-14%,20%
Cc1c(C)n(CC(O)CN2C(=O)c3ccccc3S2(=O)=O)c2ccccc12 (stereo not drawn),14µM*,20µM*,?,1,-2%,33%[38.3 µM]
Cc1ccccc1OCC(=O)Nc1ccccc1-c1ccccc1,8.9µM*,-15%,10,2,2%,-13%[38.3 µM]
COc1cc2c(cc1NC(=O)COc1cc(C)ccc1C)oc1ccccc12,.,.,.,-8,.,.
Nc1nonc1NC(=O)CSc1ncccc1C(=O)O,-13%,-6%,-84*,-2,1%,-2%[38.3 µM]
CC(C)[C@H](N=Cc1ccccc1O)C(=O)O,-10%[13.5 µM],-4%,.,.,-3%[11.4 µM],-9%
Cc1cccc(CN2CCN(CC(=O)NCCc3ccc(Cl)cc3)C2=O)c1,.,.,.,10,.,.
O=C(O)CCCN=C1NC2(CCCC2)Cc2ccccc21,5%,3%,-21,8,-2%,-4%
Cn1cnnc1SCC(=O)Nc1sc2c(c1C#N)CCCCC2,7.1µM*,-13%,?,.,-7%,-8%
O=C(OCC1OC(OC(=O)c2cc(O)c(O)c(OC(=O)c3cc(O)c(O)c(O)c3)c2)[C@@H](OC(=O)c2cc(O)c(O)c(OC(=O)c3cc(O)c(O)c(O)c3)c2)C(OC(=O)c2cc(O)c(O)c(OC(=O)c3cc(O)c(O)c(O)c3)c2)C1OC(=O)c1cc(O)c(O)c(OC(=O)c2cc(O)c(O)c(O)c2)c1)c1cc(O)c(O)c(OC(=O)c2cc(O)c(O)c(O)c2)c1 (stereo partly drawn),?,3.2µM*,.,.,0.56µM*,?
CCOc1ccccc1NC(=O)CC1SC(=N)N(c2ccccc2)C1=O (stereo not drawn),3%,.,.,.,.,5%
COc1ccccc1NC(=O)N1CCCC(c2nc3c(nnn3Cc3ccc(C)cc3)c(=O)[nH]2)C1 (stereo not drawn),?,.,2,8,-24%,.
CCN(CC)c1ccc(-n2c(C)c(C(C)=O)c(C(C)=O)c2C)cc1,?,-5%,0,20,-2%,4%[38.3 µM]
CCOC(=O)c1c(N)sc2c1CCSC2,13µM*,-22%,7,-7,-7%,22%[38.3 µM]
CC(C)N(CCNC(=O)C1CCN(S(=O)(=O)N2CCOCC2)CC1)Cc1ccccc1,-3%,-17%,-102*,13,2%,2%[38.3 µM]
